Test results taken from paper PMC9911399, “Two distinct binding modes provide the RNA-binding protein RbFox with extraordinary sequence specificity”.
Changes are numbered by the printed parent chain; changes in the protein carry UniProt numbers. Over roughly 16,000 sequences, “ka relative to ugcaugu” has its median near 0.0091; the highest 2% begin near 0.032. The entries come from a sample that favours the highest values as a whole.

T1: RBFOX1 RRM (Homo sapiens, UniProt Q9NWB1 109-208)
T1 sequence: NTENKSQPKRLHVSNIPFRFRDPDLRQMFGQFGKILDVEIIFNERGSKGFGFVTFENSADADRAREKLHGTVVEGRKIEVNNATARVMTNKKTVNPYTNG

B1: UCGCAGG (DNA:RNA)
RNA: GGGAGACCGGAAUUCAGAUUGUCCUCGCAGGUUAAAUCCCGUCGUAGCCACCA
DNA 1: CAATCTGAATTCCGGTCTCCC
DNA 2: TGGTGGCTACGACGGGATT
B2: UACAUAC (DNA:RNA)
RNA: B1 RNA with C26A, G27C, C28A, A29U, G30A, G31C
DNA 1: CAATCTGAATTCCGGTCTCCC
DNA 2: TGGTGGCTACGACGGGATT
B3: GGUAUUA (DNA:RNA)
RNA: GGGAGACCGGAAUUCAGAUUGUCCGGUAUUAUUAAAUCCCGUCGUAGCCACCA
DNA 1: CAATCTGAATTCCGGTCTCCC
DNA 2: TGGTGGCTACGACGGGATT
B4: GGUAAUG (DNA:RNA)
RNA: B3 RNA with U29A, A31G
DNA 1: CAATCTGAATTCCGGTCTCCC
DNA 2: TGGTGGCTACGACGGGATT
B5: UUAGUUG (DNA:RNA)
RNA: B3 RNA with G25U, G26U, U27A, A28G, A31G
DNA 1: CAATCTGAATTCCGGTCTCCC
DNA 2: TGGTGGCTACGACGGGATT
B6: AUGCCAC (DNA:RNA)
RNA: B1 RNA with U25A, C26U, A29C, G30A, G31C
DNA 1: CAATCTGAATTCCGGTCTCCC
DNA 2: TGGTGGCTACGACGGGATT
B7: GUUACCC (DNA:RNA)
RNA: B3 RNA with G26U, U29C, U30C, A31C
DNA 1: CAATCTGAATTCCGGTCTCCC
DNA 2: TGGTGGCTACGACGGGATT
B8: CCCUGGG (DNA:RNA)
RNA: B1 RNA with U25C, G27C, C28U, A29G
DNA 1: CAATCTGAATTCCGGTCTCCC
DNA 2: TGGTGGCTACGACGGGATT
B9: UGGUGCU (DNA:RNA)
RNA: B1 RNA with C26G, C28U, A29G, G30C, G31U
DNA 1: CAATCTGAATTCCGGTCTCCC
DNA 2: TGGTGGCTACGACGGGATT
B10: UGGGGCG (DNA:RNA)
RNA: B1 RNA with C26G, C28G, A29G, G30C
DNA 1: CAATCTGAATTCCGGTCTCCC
DNA 2: TGGTGGCTACGACGGGATT
B11: UGGGUGA (DNA:RNA)
RNA: B3 RNA with G25U, U27G, A28G, U30G
DNA 1: CAATCTGAATTCCGGTCTCCC
DNA 2: TGGTGGCTACGACGGGATT
B12: UGGGCGU (DNA:RNA)
RNA: B1 RNA with C26G, C28G, A29C, G31U
DNA 1: CAATCTGAATTCCGGTCTCCC
DNA 2: TGGTGGCTACGACGGGATT
B13: UGGGUGC (DNA:RNA)
RNA: B1 RNA with C26G, C28G, A29U, G31C
DNA 1: CAATCTGAATTCCGGTCTCCC
DNA 2: TGGTGGCTACGACGGGATT
B14: CUGGGUG (DNA:RNA)
RNA: B1 RNA with U25C, C26U, C28G, A29G, G30U
DNA 1: CAATCTGAATTCCGGTCTCCC
DNA 2: TGGTGGCTACGACGGGATT
B15: UGGCGUU (DNA:RNA)
RNA: B1 RNA with C26G, A29G, G30U, G31U
DNA 1: CAATCTGAATTCCGGTCTCCC
DNA 2: TGGTGGCTACGACGGGATT
B16: CCUGGUG (DNA:RNA)
RNA: B3 RNA with G25C, G26C, A28G, U29G, A31G
DNA 1: CAATCTGAATTCCGGTCTCCC
DNA 2: TGGTGGCTACGACGGGATT
B17: CUAAUAC (DNA:RNA)
RNA: B3 RNA with G25C, G26U, U27A, U30A, A31C
DNA 1: CAATCTGAATTCCGGTCTCCC
DNA 2: TGGTGGCTACGACGGGATT
B18: UUAAUCA (DNA:RNA)
RNA: B3 RNA with G25U, G26U, U27A, U30C
DNA 1: CAATCTGAATTCCGGTCTCCC
DNA 2: TGGTGGCTACGACGGGATT
B19: UUUGCUU (DNA:RNA)
RNA: B3 RNA with G25U, G26U, A28G, U29C, A31U
DNA 1: CAATCTGAATTCCGGTCTCCC
DNA 2: TGGTGGCTACGACGGGATT
B20: CCAAUGG (DNA:RNA)
RNA: B1 RNA with U25C, G27A, C28A, A29U
DNA 1: CAATCTGAATTCCGGTCTCCC
DNA 2: TGGTGGCTACGACGGGATT
B21: UACCAUC (DNA:RNA)
RNA: B1 RNA with C26A, G27C, G30U, G31C
DNA 1: CAATCTGAATTCCGGTCTCCC
DNA 2: TGGTGGCTACGACGGGATT
B22: CAGGAGG (DNA:RNA)
RNA: B1 RNA with U25C, C26A, C28G
DNA 1: CAATCTGAATTCCGGTCTCCC
DNA 2: TGGTGGCTACGACGGGATT
B23: GCAUGGG (DNA:RNA)
RNA: B1 RNA with U25G, G27A, C28U, A29G
DNA 1: CAATCTGAATTCCGGTCTCCC
DNA 2: TGGTGGCTACGACGGGATT
B24: GCAUGGC (DNA:RNA)
RNA: B1 RNA with U25G, G27A, C28U, A29G, G31C
DNA 1: CAATCTGAATTCCGGTCTCCC
DNA 2: TGGTGGCTACGACGGGATT
B25: GGAUGGC (DNA:RNA)
RNA: B3 RNA with U27A, A28U, U29G, U30G, A31C
DNA 1: CAATCTGAATTCCGGTCTCCC
DNA 2: TGGTGGCTACGACGGGATT
B26: GUAUGGG (DNA:RNA)
RNA: B1 RNA with U25G, C26U, G27A, C28U, A29G
DNA 1: CAATCTGAATTCCGGTCTCCC
DNA 2: TGGTGGCTACGACGGGATT
B27: GUCAUGG (DNA:RNA)
RNA: B3 RNA with G26U, U27C, U30G, A31G
DNA 1: CAATCTGAATTCCGGTCTCCC
DNA 2: TGGTGGCTACGACGGGATT
B28: GCAUAGC (DNA:RNA)
RNA: B1 RNA with U25G, G27A, C28U, G31C
DNA 1: CAATCTGAATTCCGGTCTCCC
DNA 2: TGGTGGCTACGACGGGATT
B29: GGCAUGG (DNA:RNA)
RNA: B3 RNA with U27C, U30G, A31G
DNA 1: CAATCTGAATTCCGGTCTCCC
DNA 2: TGGTGGCTACGACGGGATT
B30: GGAAUGG (DNA:RNA)
RNA: B3 RNA with U27A, U30G, A31G
DNA 1: CAATCTGAATTCCGGTCTCCC
DNA 2: TGGTGGCTACGACGGGATT
B31: GGAUGGG (DNA:RNA)
RNA: B3 RNA with U27A, A28U, U29G, U30G, A31G
DNA 1: CAATCTGAATTCCGGTCTCCC
DNA 2: TGGTGGCTACGACGGGATT
B32: GUAUGGU (DNA:RNA)
RNA: B3 RNA with G26U, U27A, A28U, U29G, U30G, A31U
DNA 1: CAATCTGAATTCCGGTCTCCC
DNA 2: TGGTGGCTACGACGGGATT
B33: GCAUGGU (DNA:RNA)
RNA: B1 RNA with U25G, G27A, C28U, A29G, G31U
DNA 1: CAATCTGAATTCCGGTCTCCC
DNA 2: TGGTGGCTACGACGGGATT
B34: GCAUCGU (DNA:RNA)
RNA: B1 RNA with U25G, G27A, C28U, A29C, G31U
DNA 1: CAATCTGAATTCCGGTCTCCC
DNA 2: TGGTGGCTACGACGGGATT

Each binder was assayed against T1, RBFOX1 RRM (assay: EMSA; HiTS-Eq, 1 nM pool, 10 min; buffer printed only for the single-RNA assays: 10 mM Tris pH 7.5, 150 mM NaCl, 3.4 mM EDTA, 0.001% NP-40, 30 C). Conditions: tags: His6 N-terminal (pET28a); label: 5' 32P.
Procedure, shortened: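 Purified wild-type or mutant RbFox RRM at increasing concentrations was equilibrated with 1 nM of 5′-radiolabelled RNA carrying 7 randomized nucleotides for 10 min in 50 µL. Unbound RNA was separated by 8% native PAGE and sequenced. Relative association constants came from read-count changes of each RNA species compared with the control reaction, normalised to the cognate motif.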

Q: How did the binding signal turn out when B1 was run?
A: Its binding signal is 0.0168 KA relative to UGCAUGU.

Q: How did the binding signal turn out when B2 was run?
A: The binding signal was 0.00108 KA relative to UGCAUGU.

Q: With B3 as the binder, how does the binding signal read?
A: Its binding signal is 0.00455 KA relative to UGCAUGU.

Q: B4 was tested. Which binding signal did it give?
A: Its binding signal is 0.0152 KA relative to UGCAUGU.

Q: B5 was tested. Which binding signal did it give?
A: Its binding signal is 0.0187 KA relative to UGCAUGU.

Q: How did the binding signal turn out when B6 was run?
A: The binding signal was 0.0065 KA relative to UGCAUGU.

Q: Which binding signal does the source give for B7 here?
A: Its binding signal is 0.0047 KA relative to UGCAUGU.

Q: With B8 as the binder, how does the binding signal read?
A: The binding signal was 0.00714 KA relative to UGCAUGU.

Q: Which binding signal does the source give for B9 here?
A: Its binding signal is 0.0292 KA relative to UGCAUGU.

Q: B10 was tested. Which binding signal did it give?
A: Its binding signal is 0.0294 KA relative to UGCAUGU.

Q: With B11 as the binder, how does the binding signal read?
A: Its binding signal is 0.0273 KA relative to UGCAUGU.

Q: With B12 as the binder, how does the binding signal read?
A: The binding signal was 0.0388 KA relative to UGCAUGU.

Q: For B13, which binding signal is on record?
A: Its binding signal is 0.0429 KA relative to UGCAUGU.

Q: How did the binding signal turn out when B14 was run?
A: The binding signal was 0.0408 KA relative to UGCAUGU.

Q: B15 was tested. Which binding signal did it give?
A: Its binding signal is 0.0221 KA relative to UGCAUGU.

Q: B16 was tested. Which binding signal did it give?
A: The binding signal was 0.0199 KA relative to UGCAUGU.

Q: B17 was tested. Which binding signal did it give?
A: The binding signal was 0.00176 KA relative to UGCAUGU.

Q: With B18 as the binder, how does the binding signal read?
A: The binding signal was 0.00562 KA relative to UGCAUGU.

Q: With B19 as the binder, how does the binding signal read?
A: Its binding signal is 0.0228 KA relative to UGCAUGU.

Q: How did the binding signal turn out when B20 was run?
A: The binding signal was 0.00975 KA relative to UGCAUGU.

Q: For B21, which binding signal is on record?
A: Its binding signal is 0.000341 KA relative to UGCAUGU.

Q: For B22, which binding signal is on record?
A: Its binding signal is 0.00882 KA relative to UGCAUGU.

Q: How did the binding signal turn out when B23 was run?
A: The binding signal was 0.0735 KA relative to UGCAUGU.

Q: Which binding signal does the source give for B24 here?
A: The binding signal was 0.43 KA relative to UGCAUGU.

Q: With B25 as the binder, how does the binding signal read?
A: Its binding signal is 0.0116 KA relative to UGCAUGU.

Q: For B26, which binding signal is on record?
A: The binding signal was 0.00944 KA relative to UGCAUGU.

Q: With B27 as the binder, how does the binding signal read?
A: Its binding signal is 0.0107 KA relative to UGCAUGU.

Q: With B28 as the binder, how does the binding signal read?
A: The binding signal was 0.0095 KA relative to UGCAUGU.

Q: B29 was tested. Which binding signal did it give?
A: Its binding signal is 0.104 KA relative to UGCAUGU.

Q: For B30, which binding signal is on record?
A: Its binding signal is 0.0293 KA relative to UGCAUGU.

Q: How did the binding signal turn out when B31 was run?
A: The binding signal was 0.0169 KA relative to UGCAUGU.

Q: Which binding signal does the source give for B32 here?
A: The binding signal was 0.0104 KA relative to UGCAUGU.

Q: With B33 as the binder, how does the binding signal read?
A: Its binding signal is 0.558 KA relative to UGCAUGU.

Q: How did the binding signal turn out when B34 was run?
A: The binding signal was 0.0157 KA relative to UGCAUGU.
